Data as given in paper PMC11062922 (Nature Chemical Biology, 2023).
Like-named read-outs stand apart in the source and are kept apart here.

Legend:
Set-up in all cases: species or system human, MV4-11 + K-562 + COLO205 + SK-N-BE2 + OVCAR-8
ADRBK1 = conditions: read-out: apparent Kd, compound concentrations: 100 nM and 1000 nM (sheet 'Samples'), n = 1
CDK6 = conditions: read-out: apparent Kd, compound concentrations: 100 nM and 1000 nM (sheet 'Samples'), n = 1
CLK3 = conditions: read-out: apparent Kd; compound concentrations: 100 nM and 1000 nM (sheet 'Samples'), CATDS: 0.34896481785662797; n = 1
AURKB = conditions: read-out: apparent Kd; compound concentrations: 100 nM and 1000 nM (sheet 'Samples'), CATDS: 4.53976270719329E-2; n = 1
CDC42BPA = conditions: read-out: apparent Kd; compound concentrations: 100 nM and 1000 nM (sheet 'Samples'), CATDS: 4.6703340399090902E-2; n = 1
CDC42BPB = conditions: read-out: apparent Kd; compound concentrations: 100 nM and 1000 nM (sheet 'Samples'), CATDS: 8.1718607262500007E-2; n = 1
CDC42BPG = conditions: read-out: apparent Kd; compound concentrations: 100 nM and 1000 nM (sheet 'Samples'), CATDS: 0.122976821527932; n = 1
MELK = conditions: read-out: apparent Kd; compound concentrations: 100 nM and 1000 nM (sheet 'Samples'), CATDS: 4.0337872556692203E-2; n = 1
PKN1 = conditions: read-out: apparent Kd; compound concentrations: 100 nM and 1000 nM (sheet 'Samples'), CATDS: 5.5828153237378199E-2; n = 1
PRKACA = conditions: read-out: apparent Kd; compound concentrations: 100 nM and 1000 nM (sheet 'Samples'), CATDS: 0.15364930572584601; n = 1
PRKACB = conditions: read-out: apparent Kd; compound concentrations: 100 nM and 1000 nM (sheet 'Samples'), CATDS: 8.6308392593060404E-2; n = 1
PRKG1 = conditions: read-out: apparent Kd; compound concentrations: 100 nM and 1000 nM (sheet 'Samples'), CATDS: 0.45709294819491503; n = 1
PRKX;PRKY = conditions: read-out: apparent Kd; compound concentrations: 100 nM and 1000 nM (sheet 'Samples'), CATDS: 6.11631694313804E-2; n = 1
ROCK1 = conditions: read-out: apparent Kd; compound concentrations: 100 nM and 1000 nM (sheet 'Samples'), CATDS: 0.130780563846252; n = 1
ROCK2 = conditions: read-out: apparent Kd; compound concentrations: 100 nM and 1000 nM (sheet 'Samples'), CATDS: 0.120469396164387; n = 1
RPS6KA5 = conditions: read-out: apparent Kd; compound concentrations: 100 nM and 1000 nM (sheet 'Samples'), CATDS: 4.3322192000587102E-2; n = 1
RPS6KB1 = conditions: read-out: apparent Kd; compound concentrations: 100 nM and 1000 nM (sheet 'Samples'), CATDS: 4.8981649950923703E-2; n = 1
AKT1 = conditions: read-out: apparent Kd; compound concentrations: 100 nM and 1000 nM (sheet 'Samples'), CATDS: 4.8230371724731401E-2; n = 1
AKT2 = conditions: read-out: apparent Kd; compound concentrations: 100 nM and 1000 nM (sheet 'Samples'), CATDS: 6.0440208262816403E-2; n = 1
FLT3 = conditions: read-out: apparent Kd; compound concentrations: 100 nM and 1000 nM (sheet 'Samples'), CATDS: 6.2638012545430999E-2; n = 1
HSP90B1 = conditions: read-out: apparent Kd; compound concentrations: 100 nM and 1000 nM (sheet 'Samples'), CATDS: 7.7391071706101697E-2; n = 1
IARS = conditions: read-out: apparent Kd; compound concentrations: 100 nM and 1000 nM (sheet 'Samples'), CATDS: 5.4756501565327097E-2; n = 1
MAP2K1 = conditions: read-out: apparent Kd; compound concentrations: 100 nM and 1000 nM (sheet 'Samples'), CATDS: 5.5357684673120397E-2; n = 1
MAP2K2 = conditions: read-out: apparent Kd; compound concentrations: 100 nM and 1000 nM (sheet 'Samples'), CATDS: 6.2527819701534898E-2; n = 1
MAPK14 = conditions: read-out: apparent Kd; compound concentrations: 100 nM and 1000 nM (sheet 'Samples'), CATDS: 6.9601617206552405E-2; n = 1
MAPKAPK2 = conditions: read-out: apparent Kd; compound concentrations: 100 nM and 1000 nM (sheet 'Samples'), CATDS: 5.3693102707434E-2; n = 1
MDN1 = conditions: read-out: apparent Kd; compound concentrations: 100 nM and 1000 nM (sheet 'Samples'), CATDS: 0.23126444967608101; n = 1
NNT = conditions: read-out: apparent Kd; compound concentrations: 100 nM and 1000 nM (sheet 'Samples'), CATDS: 4.6645770981233098E-2; n = 1
NQO1 = conditions: read-out: apparent Kd; compound concentrations: 100 nM and 1000 nM (sheet 'Samples'), CATDS: 6.3403997272240303E-2; n = 1
PYGL = conditions: read-out: apparent Kd; compound concentrations: 100 nM and 1000 nM (sheet 'Samples'), CATDS: 4.60061770009558E-2; n = 1
RIOK2 = conditions: read-out: apparent Kd; compound concentrations: 100 nM and 1000 nM (sheet 'Samples'), CATDS: 4.9711958169324999E-2; n = 1
VDAC3 = conditions: read-out: apparent Kd; compound concentrations: 100 nM and 1000 nM (sheet 'Samples'), CATDS: 5.6878291770418803E-2; n = 1

With `COc1ccc(CNC(=O)NC2CCN(c3ccnc(Nc4ccc(OC)cc4)n3)C2)cc1` (stereo not drawn) [GSK1379727A] the potency estimated from few doses (ADRBK1; CATDS: 0.35126637263884503) was 1270 nM, the potency estimated from few doses (CDK6; CATDS: 0.30417888081932698) was 1700 nM and the potency estimated from few doses (CLK3) was 1280 nM.
Work on `Nc1cccc(-c2ccc3c(N)n[nH]c3c2)n1` [GSK2192730A] yielded a potency estimated from few doses (ADRBK1; CATDS: 1) of 1750 nM.
`CCNCC(Cc1ccccc1)NC(=O)c1cc(Br)c(-c2ccnc3[nH]ccc23)s1.CCNCC(Cc1ccccc1)NC(=O)c1cc(Br)c(-c2ccnc3[nH]ccc23)s1.Cl.Cl` (stereo not drawn) [GSK1383280A] was tested, and the potency estimated from few doses (ADRBK1; CATDS: 4.4620595418211097E-2) was 971 nM, the potency estimated from few doses (AURKB) was 888 nM and the potency estimated from few doses (CDC42BPA) was 771 nM. For the same molecule, the potency estimated from few doses (CDC42BPB) was 103 nM, the potency estimated from few doses (CDC42BPG) was 38.1 nM and the potency estimated from few doses (MELK) was 1780 nM. For the same molecule, the potency estimated from few doses (PKN1) was 359 nM, the potency estimated from few doses (PRKACA) was 24.4 nM and the potency estimated from few doses (PRKACB) was 88.6 nM. For the same molecule, the potency estimated from few doses (PRKG1) was 4.21 nM, the potency estimated from few doses (PRKX;PRKY) was 256 nM and the potency estimated from few doses (ROCK1) was 33.5 nM. It also gave a potency estimated from few doses (ROCK2) of 39.8 nM, a potency estimated from few doses (RPS6KA5) of 1140 nM and a potency estimated from few doses (RPS6KB1) of 617 nM.
`Cc1ccc(NC(=O)Nc2cc(C(C)(C)C)nn2-c2ccccc2)cc1` [GSK1014915A] was tested, and the potency estimated from few doses (ADRBK1; CATDS: 5.8321770731493798E-2) was 1290 nM, the potency estimated from few doses (AKT1) was 2030 nM and the potency estimated from few doses (AKT2) was 1190 nM. For the same molecule, the potency estimated from few doses (CDK6; CATDS: 5.1522031717759098E-2) was 1710 nM, the potency estimated from few doses (FLT3) was 1110 nM and the potency estimated from few doses (HSP90B1) was 749 nM. It also gave a potency estimated from few doses (IARS) of 1480 nM, a potency estimated from few doses (MAP2K1) of 1440 nM and a potency estimated from few doses (MAP2K2) of 1110 nM. The potency estimated from few doses (MAPK14) was 906 nM, the potency estimated from few doses (MAPKAPK2) was 1550 nM and the potency estimated from few doses (MDN1) was 156 nM. For the same molecule, the potency estimated from few doses (NNT) was 2220 nM, the potency estimated from few doses (NQO1) was 1080 nM and the potency estimated from few doses (PYGL) was 2310 nM. It also gave a potency estimated from few doses (RIOK2) of 1870 nM and a potency estimated from few doses (VDAC3) of 1360 nM.
